# Assay results reported in PubChem BioAssay (EPA / NIEHS).
# Records with an inconclusive call do not appear. Active and inactive are the calls of the source. The calls were made as follows: active = hit-call score of the fitted dose curve at least 0.9, where 1 is the maximum; inconclusive = response in the unintended direction; inactive = score below 0.9.
# How the values were obtained:
# [1] = target: Muscarinic acetylcholine receptor M2 (Homo sapiens) (UniProt P08172); assay: NVS_GPCR_hM2: NovaScreen (NVS) G Protein-Coupled Receptor Assay for human Muscarinic, M2 Receptor (AID 2283273)
# Sequence of Muscarinic acetylcholine receptor M2 (Homo sapiens) (P08172 whole entry, looked up): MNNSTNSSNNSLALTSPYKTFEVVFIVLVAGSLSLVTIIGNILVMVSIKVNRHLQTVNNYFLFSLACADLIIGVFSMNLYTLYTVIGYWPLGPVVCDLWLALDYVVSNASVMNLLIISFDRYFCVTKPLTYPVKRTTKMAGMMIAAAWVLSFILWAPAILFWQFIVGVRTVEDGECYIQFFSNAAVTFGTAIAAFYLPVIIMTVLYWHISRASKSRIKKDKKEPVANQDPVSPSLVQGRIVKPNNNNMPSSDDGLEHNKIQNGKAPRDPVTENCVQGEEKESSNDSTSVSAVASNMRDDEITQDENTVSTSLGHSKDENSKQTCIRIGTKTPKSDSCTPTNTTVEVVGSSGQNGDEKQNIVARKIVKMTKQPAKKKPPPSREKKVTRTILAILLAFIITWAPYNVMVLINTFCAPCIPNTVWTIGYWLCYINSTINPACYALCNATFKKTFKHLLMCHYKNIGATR
# Summary of the method: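 CHO-expressed human M2 receptor preparation, competitive displacement of a radioligand read by filter-based scintillation counting after 1 h. Single 25 uM duplicate screen, then concentration-response follow-up of actives; DMSO baseline.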
# [2] = target: human Muscarinic, M4 Receptor, CHRM4 (gene 1132) (UniProt P08173); assay: NVS_GPCR_hM4: NovaScreen (NVS) G Protein-Coupled Receptor Assay for human Muscarinic, M4 Receptor (AID 2283274)
# Sequence of human Muscarinic, M4 Receptor, CHRM4 (gene 1132) (P08173 whole entry, looked up): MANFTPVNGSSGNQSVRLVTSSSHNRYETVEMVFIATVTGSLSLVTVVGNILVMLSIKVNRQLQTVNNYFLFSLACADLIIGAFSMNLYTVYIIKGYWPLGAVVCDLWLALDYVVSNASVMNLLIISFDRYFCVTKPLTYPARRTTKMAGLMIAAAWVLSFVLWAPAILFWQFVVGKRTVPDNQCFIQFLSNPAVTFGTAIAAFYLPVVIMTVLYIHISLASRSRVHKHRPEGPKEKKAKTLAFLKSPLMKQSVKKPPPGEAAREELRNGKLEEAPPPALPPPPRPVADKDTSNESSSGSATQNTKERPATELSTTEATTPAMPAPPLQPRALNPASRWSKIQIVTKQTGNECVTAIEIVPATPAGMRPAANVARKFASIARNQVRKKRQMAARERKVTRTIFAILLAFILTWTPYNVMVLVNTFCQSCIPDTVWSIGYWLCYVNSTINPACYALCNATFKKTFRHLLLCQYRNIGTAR
# Summary of the method: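 Filter-based scintillation counting of radioligand bound to CHO-expressed human M4 preparations after 1 h; loss of signal fitted versus DMSO. Initial duplicate testing at 25 uM, concentration-response follow-up for actives.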
# [3] = target: human Neuropeptide Receptor Y1 (NPY1), NPY1R (gene 4886) (UniProt P25929); assay: NVS_GPCR_hNPY1: NovaScreen (NVS) G Protein-Coupled Receptor Assay for human Neuropeptide Receptor Y1 (NPY1) (AID 2283276)
# Sequence of human Neuropeptide Receptor Y1 (NPY1), NPY1R (gene 4886) (P25929 whole entry, looked up): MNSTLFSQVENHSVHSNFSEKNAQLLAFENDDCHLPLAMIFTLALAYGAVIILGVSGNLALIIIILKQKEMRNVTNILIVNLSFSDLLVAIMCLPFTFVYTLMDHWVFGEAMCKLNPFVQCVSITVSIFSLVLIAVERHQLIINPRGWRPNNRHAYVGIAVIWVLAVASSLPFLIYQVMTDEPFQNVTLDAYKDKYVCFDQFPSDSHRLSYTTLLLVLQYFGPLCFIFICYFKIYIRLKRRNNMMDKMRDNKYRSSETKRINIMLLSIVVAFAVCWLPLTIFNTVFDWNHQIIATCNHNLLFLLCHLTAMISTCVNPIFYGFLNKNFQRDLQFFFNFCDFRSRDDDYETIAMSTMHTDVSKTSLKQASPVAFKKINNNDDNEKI
# Summary of the method: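 Displacement of specific radioligand from NPY1 receptor of SK-N-MC origin, read by filtration and scintillation after 1 h. Compounds first tested at 25 uM in duplicate, then actives in concentration series; signal loss relative to DMSO.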
# [4] = target: human Neurokinin, NK2 Receptor, TACR2 (gene 6865) (UniProt P21452); assay: NVS_GPCR_hNK2: NovaScreen (NVS) G Protein-Coupled Receptor Assay for human Neurokinin, NK2 Receptor (AID 2283278);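 also: actives reduce bound radioligand signal relative to DMSO baseline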
# Sequence of human Neurokinin, NK2 Receptor, TACR2 (gene 6865) (P21452 whole entry, looked up): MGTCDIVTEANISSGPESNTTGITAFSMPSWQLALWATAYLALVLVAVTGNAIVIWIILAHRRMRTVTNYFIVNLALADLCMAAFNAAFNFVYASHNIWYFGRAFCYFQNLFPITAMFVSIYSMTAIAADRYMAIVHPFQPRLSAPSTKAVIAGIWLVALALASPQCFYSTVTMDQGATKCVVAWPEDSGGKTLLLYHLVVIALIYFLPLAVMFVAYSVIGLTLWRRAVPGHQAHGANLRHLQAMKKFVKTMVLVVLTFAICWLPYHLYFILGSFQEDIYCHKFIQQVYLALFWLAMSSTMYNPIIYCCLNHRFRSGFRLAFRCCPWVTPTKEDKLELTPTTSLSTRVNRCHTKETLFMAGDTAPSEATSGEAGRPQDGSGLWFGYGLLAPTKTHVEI
# Summary of the method: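 CHO-derived membrane protein, radioligand displacement, filter scintillation read at 4 h post-dose. Single-point 25 uM in duplicate, then concentration series for actives; DMSO as negative control.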
# [5] = target: Neuropeptide Y receptor type 2 (Homo sapiens) (UniProt P49146); assay: NVS_GPCR_hNPY2: NovaScreen (NVS) G Protein-Coupled Receptor Assay for human Neuropeptide Receptor Y2 (NPY2) (AID 2283277)
# Sequence of Neuropeptide Y receptor type 2 (Homo sapiens) (P49146 whole entry, looked up): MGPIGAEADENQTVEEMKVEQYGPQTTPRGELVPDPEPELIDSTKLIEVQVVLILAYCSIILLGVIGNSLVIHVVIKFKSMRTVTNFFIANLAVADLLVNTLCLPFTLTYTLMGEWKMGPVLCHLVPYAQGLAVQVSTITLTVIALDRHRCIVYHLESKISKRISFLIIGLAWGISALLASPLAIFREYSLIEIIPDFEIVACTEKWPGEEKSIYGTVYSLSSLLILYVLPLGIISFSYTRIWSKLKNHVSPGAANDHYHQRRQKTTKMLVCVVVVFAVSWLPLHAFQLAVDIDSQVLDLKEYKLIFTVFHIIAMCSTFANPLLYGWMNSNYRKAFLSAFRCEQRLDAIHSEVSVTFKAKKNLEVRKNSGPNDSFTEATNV
# Experimental: (§1) NVS_GPCR_hNPY2 is a biochemical, single-readout assay that uses extracted gene-proteins from SK-N-MC in a cell-free assay. Measurements were taken 1 hour after chemical dosing in a 96-well plate.NVS_GPCR_hNPY2 is one of one assay component(s) measured or calculated from the NVS_GPCR_hNPY2 assay. It is designed to make measurements of radioligand binding, a form of binding reporter, as detected with scintillation counting signals by Filter-based radiodetection technology.Data from the assay component NVS_GPCR_hNPY2 was analyzed into 1 assay endpoint. This assay endpoint, NVS_GPCR_hNPY2, was analyzed in the positive analysis fitting direction relative to DMSO as the negative control and baseline of activity. Using a type of binding reporter, loss-of-signal activity can be used to understand changes in the binding as they relate to the gene NPY2R. Furthermore, this assay endpoint can be referred to as a primary readout, because the performed assay has only produced 1 assay endpoint. To generalize the intended target to other relatable targets, this assay endpoint is annotated to the gpcr intended target family, where the subfamily is rhodopsin-like receptor.
# (§2) Binding assays used specific radioligands (tritiated, iodinated) with non-radioactive competitive displacement ligands in agonist or antagonist protocols (as indicated) and various reference compounds and inhibitors to titrate specific binding to receptors and transporters. Most enzyme assays (CYPs, kinases, phosphatases, proteases, HDACs) used recombinant protein and specific substrates (fluorescence mostly, some colorimetric and radioactive) and inhibitors, followed by a biochemical separation of substrate and product. All assays for the biochemical HTS were initially run in duplicate at a single concentration (10 uM for CYP450 assays and 25 uM for all others). Assay-chemical combinations meeting a pre-defined threshold (e.g., 30% inhibition and other criteria defined below) were then run in singleton concentration-response format with maximum concentration of 20 uM for CYPs and 50 uM for all others. Each assay was run with positive and negative controls, and concurrent controls on every plate. The follow-up (secondary) screen tested active chemical-pairs in concentration series, as well as a few additional assays not tested in the primary screen, some selected negative inactives, and several cases re-run in the concentration series for confirmatory purposes.
# [6] = target: Muscarinic acetylcholine receptor M5 (Homo sapiens) (UniProt P08912); assay: NVS_GPCR_hM5: NovaScreen (NVS) G Protein-Coupled Receptor Assay for human Muscarinic, M5 Receptor (AID 2283275)
# Sequence of Muscarinic acetylcholine receptor M5 (Homo sapiens) (P08912 whole entry, looked up): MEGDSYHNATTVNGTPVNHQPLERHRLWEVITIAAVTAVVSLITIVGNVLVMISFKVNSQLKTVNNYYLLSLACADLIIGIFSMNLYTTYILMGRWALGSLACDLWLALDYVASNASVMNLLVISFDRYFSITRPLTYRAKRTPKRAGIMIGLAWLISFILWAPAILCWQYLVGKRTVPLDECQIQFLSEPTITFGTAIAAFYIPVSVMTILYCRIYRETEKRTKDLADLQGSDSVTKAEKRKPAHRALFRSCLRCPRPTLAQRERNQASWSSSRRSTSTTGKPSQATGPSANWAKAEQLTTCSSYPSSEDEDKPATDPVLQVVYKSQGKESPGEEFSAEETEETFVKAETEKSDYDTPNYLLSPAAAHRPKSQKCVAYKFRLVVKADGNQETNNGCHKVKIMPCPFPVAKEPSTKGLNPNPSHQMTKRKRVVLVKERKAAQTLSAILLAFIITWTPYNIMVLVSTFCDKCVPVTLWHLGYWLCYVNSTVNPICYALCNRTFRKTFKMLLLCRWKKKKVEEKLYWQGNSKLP
# Summary of the method: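 Chemicals passing a primary duplicate screen at 25 uM were run as singleton concentration series, maximum 50 uM. Displacement of a specific radioligand from CHO-extracted receptor was read by filter scintillation after 1 h, relative to DMSO.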
# [7] = target: human Leukotriene B4 Receptor 1 (LTB4-BLT1), LTB4R (gene 1241) (UniProt Q15722); assay: NVS_GPCR_hLTB4_BLT1: NovaScreen (NVS) G Protein-Coupled Receptor Assay for human Leukotriene B4 Receptor 1 (LTB4-BLT1) (AID 2283271)
# Sequence of human Leukotriene B4 Receptor 1 (LTB4-BLT1), LTB4R (gene 1241) (Q15722 whole entry, looked up): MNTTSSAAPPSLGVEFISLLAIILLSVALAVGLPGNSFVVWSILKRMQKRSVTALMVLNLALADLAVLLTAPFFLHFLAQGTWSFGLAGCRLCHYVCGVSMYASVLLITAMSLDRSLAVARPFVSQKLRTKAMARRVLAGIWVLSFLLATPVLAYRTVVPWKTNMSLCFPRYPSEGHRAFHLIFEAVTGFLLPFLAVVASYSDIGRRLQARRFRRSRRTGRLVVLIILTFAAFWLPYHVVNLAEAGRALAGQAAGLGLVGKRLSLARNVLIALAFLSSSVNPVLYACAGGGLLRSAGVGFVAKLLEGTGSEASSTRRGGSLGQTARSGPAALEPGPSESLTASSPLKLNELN
# Summary of the method: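 Cell-free human neutrophil receptor preparation, 1 h exposure, radioligand binding read by filter scintillation counting. Single 25 uM duplicate screen, then concentration series topping at 50 uM; binding loss scored against DMSO baseline.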
# [8] = target: human Opioid Receptor Delta 1 (Opiate D1), OPRD1 (gene 4985) (UniProt P41143); assay: NVS_GPCR_hOpiate_D1: NovaScreen (NVS) G Protein-Coupled Receptor Assay for human Opioid Receptor Delta 1 (Opiate D1) (AID 2283280)
# Sequence of human Opioid Receptor Delta 1 (Opiate D1), OPRD1 (gene 4985) (P41143 whole entry, looked up): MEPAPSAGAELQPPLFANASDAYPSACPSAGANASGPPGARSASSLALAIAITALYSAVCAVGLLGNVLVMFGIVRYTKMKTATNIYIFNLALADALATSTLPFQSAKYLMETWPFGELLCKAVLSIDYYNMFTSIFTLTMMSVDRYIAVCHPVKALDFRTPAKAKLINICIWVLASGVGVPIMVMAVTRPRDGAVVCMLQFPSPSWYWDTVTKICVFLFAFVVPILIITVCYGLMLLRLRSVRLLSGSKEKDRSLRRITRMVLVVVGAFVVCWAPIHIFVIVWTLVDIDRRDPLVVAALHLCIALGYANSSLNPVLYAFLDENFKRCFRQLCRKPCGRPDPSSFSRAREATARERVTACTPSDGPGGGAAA
# Experimental: as §1, with “NVS_GPCR_hOpiate_D1” for “NVS_GPCR_hNPY2”, “CHO” for “SK-N-MC”, “plate.NVS_GPCR_hOpiate_D1” for “plate.NVS_GPCR_hNPY2”, “NVS_GPCR_hOpiate_D1,” for “NVS_GPCR_hNPY2,”, “OPRD1.” for “NPY2R.”
# as §2, with “Assay-chemical combinations meeting a pre-defined threshold (e.g., 30% inhibition and other criteria defined below) were then run in singleton concentration-response format with maximum concentration of 20 uM for CYPs and 50 uM for all others.” left out
# [9] = target: Muscarinic acetylcholine receptor M3 (Homo sapiens) (UniProt P20309); assay: NVS_GPCR_hM3: NovaScreen (NVS) G Protein-Coupled Receptor Assay for human Muscarinic, M3 Receptor (AID 2283272)
# Sequence of Muscarinic acetylcholine receptor M3 (Homo sapiens) (P20309 whole entry, looked up): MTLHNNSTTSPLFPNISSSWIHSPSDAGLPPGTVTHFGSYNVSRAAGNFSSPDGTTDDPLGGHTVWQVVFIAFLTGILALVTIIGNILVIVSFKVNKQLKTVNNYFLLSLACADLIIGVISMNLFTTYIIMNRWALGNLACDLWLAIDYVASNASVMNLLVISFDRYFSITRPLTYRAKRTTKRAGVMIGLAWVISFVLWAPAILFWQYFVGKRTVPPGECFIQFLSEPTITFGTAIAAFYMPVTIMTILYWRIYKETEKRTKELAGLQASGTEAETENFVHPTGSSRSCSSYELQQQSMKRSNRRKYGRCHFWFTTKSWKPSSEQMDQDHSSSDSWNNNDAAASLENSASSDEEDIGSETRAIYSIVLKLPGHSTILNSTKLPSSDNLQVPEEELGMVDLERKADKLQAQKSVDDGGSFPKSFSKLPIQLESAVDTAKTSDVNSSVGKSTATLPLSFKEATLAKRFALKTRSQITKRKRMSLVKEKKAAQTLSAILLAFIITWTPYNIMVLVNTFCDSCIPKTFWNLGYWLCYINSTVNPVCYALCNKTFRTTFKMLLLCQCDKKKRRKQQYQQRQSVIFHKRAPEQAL
# Summary of the method: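 Radioligand displacement binding on human M3 receptor in CHO-derived membranes, 1 h incubation, filter-based scintillation counting. Primary screen in duplicate at 25 uM; actives followed up in concentration series; loss of signal versus DMSO.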
# [10] = target: human Neurotensin Receptor (NTS), NTSR1 (gene 4923) (UniProt P30989); assay: NVS_GPCR_hNTS: NovaScreen (NVS) G Protein-Coupled Receptor Assay for human Neurotensin Receptor (NTS) (AID 2283279)
# Sequence of human Neurotensin Receptor (NTS), NTSR1 (gene 4923) (P30989 whole entry, looked up): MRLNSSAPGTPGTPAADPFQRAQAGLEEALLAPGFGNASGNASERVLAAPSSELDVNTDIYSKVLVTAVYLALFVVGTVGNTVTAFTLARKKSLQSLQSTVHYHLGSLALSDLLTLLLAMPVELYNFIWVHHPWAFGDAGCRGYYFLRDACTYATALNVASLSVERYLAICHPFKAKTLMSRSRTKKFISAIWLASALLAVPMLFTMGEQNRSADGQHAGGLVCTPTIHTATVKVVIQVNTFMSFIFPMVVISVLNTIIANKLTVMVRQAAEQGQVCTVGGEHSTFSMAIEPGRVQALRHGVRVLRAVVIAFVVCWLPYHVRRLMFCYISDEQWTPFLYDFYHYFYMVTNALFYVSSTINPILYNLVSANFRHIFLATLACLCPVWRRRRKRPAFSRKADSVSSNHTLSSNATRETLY
# Summary of the method: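 Compounds competed with a radiolabelled ligand for binding to CHO-derived human neurotensin receptor; bound signal counted after filtration, 1 h. Screened first at a single concentration of 25 uM in duplicate, then concentration series to 50 uM maximum for actives.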
compound,measurement,setting,value
CNCc1cc(F)ccc1Oc1ccc(Cl)c(Cl)c1,AC50,[1],25 µM (active)
same,AC50,[2],25 µM (active)
NC(=O)Cn1c(=O)cc(CCN2CCN(c3nccc4sccc34)CC2)c2ccc(F)cc21,AC50,[3],9.95 µM (active)
same,AC50,[4],33.7 µM (active)
CCCCCCOCCO,outcome,[5],inactive
Cc1ccc(Cl)cc1,outcome,[5],inactive
O=C(N[C@@H](Cc1ccccc1)[C@@H](O)C(=O)N1C[C@@H](O)[C@@H](O)C1)c1cc2cc(Cl)ccc2[nH]1,outcome,[2],inactive
same,AC50,[4],22.6 µM (active)
C[C@]12C=CC(=O)C=C1CC[C@@H]1[C@@H]2C(=O)C[C@@]2(C)[C@H]1CC[C@]2(O)C(=O)CO,AC50,[1],15 µM (active)
same,AC50,[2],25 µM (active)
Oc1ccc2c(c1)OC[C@@H](N1CCC(O)(c3ccc(F)cc3)CC1)[C@H]2O,outcome,[1],inactive
same,AC50,[6],16 µM (active)
CCOC(=O)CCC(=O)OCC,AC50,[7],25 µM (active)
same,outcome,[1],inactive
same,outcome,[5],inactive
same,outcome,[4],inactive
Nc1nc(N)c2nc(CNc3ccc(C(=O)N[C@@H](CCC(=O)O)C(=O)O)cc3)cnc2n1,AC50,[1],40.7 µM (active)
same,outcome,[5],inactive
same,outcome,[8],inactive
C=CCOC(=O)c1ccccc1C(=O)OCC=C,AC50,[9],36.7 µM (active)
COc1ccc(S(=O)(=O)N2C(=O)[C@@](c3ccccc3OC)(N3C[C@H](O)C[C@H]3C(=O)N(C)C)c3cc(Cl)ccc32)c(OC)c1,AC50,[4],9.61 µM (active)
same,outcome,[8],inactive
Cc1cccc(C)c1O,outcome,[10],inactive
CCc1c(C(=O)NN2CCCCC2)nn(-c2ccc(Cl)cc2Cl)c1-c1ccc(Br)cc1,outcome,[4],inactive
same,outcome,[8],inactive
NCCO,AC50,[10],37.9 µM (active)
Cc1c(C(=O)O)c(O)cc2c1C(=O)c1c(O)c([C@@H]3O[C@H](CO)[C@@H](O)[C@H](O)[C@H]3O)c(O)c(O)c1C2=O,outcome,[9],inactive
same,outcome,[1],inactive
same,outcome,[2],inactive
COc1cc(-c2nc(NC(=O)c3cc4cc(C)cc(C)c4n3CC(=O)O)sc2CCC2CCCCC2)c(OC)cc1Cl,AC50,[4],15.9 µM (active)
CCOc1ccc2c(c1)C(C)=CC(C)(C)N2,outcome,[4],inactive
CC(=O)OC/C=C(\C)CCC=C(C)C,outcome,[5],inactive
Oc1ccc2ccccc2c1N=Nc1ccccc1,outcome,[4],inactive
Cc1nc(-c2ccc3c(c2)CCN(CCC2CCC(NC(=O)/C=C/c4ccc(F)cc4)CC2)CC3)no1 (stereo not given),outcome,[9],inactive
same,AC50,[1],0.0463 µM (active)
same,AC50,[2],0.123 µM (active)
same,outcome,[6],inactive
COc1cc(S(=O)(=O)O)c(C)cc1N=Nc1c(O)ccc2cc(S(=O)(=O)O)ccc12,outcome,[9],inactive
same,AC50,[1],36.1 µM (active)
same,outcome,[2],inactive
same,AC50,[6],31.4 µM (active)
same,AC50,[8],30 µM (active)
CC1=C(/C=C/C(C)=C/C=C/C(C)=C/CO)C(C)(C)CCC1,outcome,[4],inactive
CCCc1cc(=O)[nH]c(=S)[nH]1,outcome,[4],inactive
CCCCC(CC)COC(=O)CC(C(=O)OCC(CC)CCCC)S(=O)(=O)O (stereo not given),AC50,[7],25 µM (active)
same,AC50,[9],39.4 µM (active)
same,AC50,[2],37.6 µM (active)
same,AC50,[6],18 µM (active)
same,AC50,[4],35.7 µM (active)
same,AC50,[8],10.3 µM (active)
CCCCCCCCCCCC(=O)OC,AC50,[5],6.92 µM (active)
CN1CCN(Cc2cc(-c3ccc4[nH]c(=O)oc4c3)co2)[C@@H](c2ccc(F)cc2)C1,AC50,[2],26.7 µM (active)
same,AC50,[6],14.8 µM (active)
same,AC50,[4],35.4 µM (active)
CC1(C)CC(N=C=O)CC(C)(CN=C=O)C1 (stereo not given),AC50,[1],0.367 µM (active)
same,AC50,[2],2.94 µM (active)
same,outcome,[8],inactive
CC(=O)Oc1ccccc1C(=O)O,AC50,[3],4.96 µM (active)
Nc1ccc2c(c1)C(=O)c1ccccc1C2=O,outcome,[1],inactive
same,AC50,[8],38.4 µM (active)
